# Measured values taken from PMC7862700, “An all-to-all approach to the identification of sequence-specific readers for epigenetic DNA modifications on cytosine”.
# Columns and labels:
# Test in all cases: DAPPL (digital affinity profiling via proximity ligation, sequencing); 10 mM Tris-HCl pH 7.5, 50 mM NaCl, 1 mM DTT, 4% glycerol, room temperature, 30 min; GST-TFs on glutathione beads, 16-mer random dsDNA library, 0.1% formaldehyde crosslink after washing; high values mean tight binding
# FEV = target: T1, FEV (Homo sapiens, UniProt Q99581 1-238); settings: protein: recombinant; tags: N-terminal GST; dsDNA, one strand shown
# T1 sequence: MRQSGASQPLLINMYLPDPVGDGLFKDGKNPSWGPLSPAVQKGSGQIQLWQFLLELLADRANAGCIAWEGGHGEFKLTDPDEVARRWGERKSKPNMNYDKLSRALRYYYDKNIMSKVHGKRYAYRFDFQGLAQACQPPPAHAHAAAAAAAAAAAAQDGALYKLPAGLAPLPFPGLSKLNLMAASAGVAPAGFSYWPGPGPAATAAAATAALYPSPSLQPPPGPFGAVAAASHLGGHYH
# Procedure, shortened: (§1)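 Binding signal is given per hexamer as its read frequency for a factor divided by its frequency in the tag-only sample. GST-fused human transcription factors were expressed in yeast, captured on glutathione beads, barcoded with DNA and pooled with that sample, then incubated with 200 nmole of a 16-mer random double-stranded DNA library in Tris/NaCl/DTT/glycerol buffer for 30 min at room temperature. The pools were then washed, crosslinked, proximity-ligated, amplified by PCR and sequenced on an Illumina NextSeq500.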
# ETV5 = ETV5 (Homo sapiens, UniProt P41161 1-510); settings: protein: recombinant; tags: N-terminal GST; dsDNA, one strand shown
# ETV5, sequence (P41161 whole entry): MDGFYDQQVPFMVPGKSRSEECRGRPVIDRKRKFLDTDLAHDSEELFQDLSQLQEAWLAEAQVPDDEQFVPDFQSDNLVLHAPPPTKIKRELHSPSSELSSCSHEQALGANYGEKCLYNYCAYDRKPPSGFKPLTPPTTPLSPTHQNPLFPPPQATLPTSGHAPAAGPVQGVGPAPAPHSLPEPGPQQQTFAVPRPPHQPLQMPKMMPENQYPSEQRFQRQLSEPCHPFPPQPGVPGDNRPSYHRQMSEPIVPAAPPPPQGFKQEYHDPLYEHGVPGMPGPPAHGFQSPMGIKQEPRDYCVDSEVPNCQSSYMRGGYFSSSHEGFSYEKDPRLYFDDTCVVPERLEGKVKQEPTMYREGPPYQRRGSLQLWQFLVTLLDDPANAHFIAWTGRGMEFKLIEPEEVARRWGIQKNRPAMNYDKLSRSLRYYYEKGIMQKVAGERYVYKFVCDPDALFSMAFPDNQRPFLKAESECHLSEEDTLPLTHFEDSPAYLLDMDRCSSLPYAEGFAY
# Procedure, shortened: as §1
# HSF1 = HSF1 (Homo sapiens, UniProt Q00613 1-529); settings: protein: recombinant; tags: N-terminal GST; chain copies: 3; dsDNA, one strand shown
# HSF1, sequence (Q00613 whole entry): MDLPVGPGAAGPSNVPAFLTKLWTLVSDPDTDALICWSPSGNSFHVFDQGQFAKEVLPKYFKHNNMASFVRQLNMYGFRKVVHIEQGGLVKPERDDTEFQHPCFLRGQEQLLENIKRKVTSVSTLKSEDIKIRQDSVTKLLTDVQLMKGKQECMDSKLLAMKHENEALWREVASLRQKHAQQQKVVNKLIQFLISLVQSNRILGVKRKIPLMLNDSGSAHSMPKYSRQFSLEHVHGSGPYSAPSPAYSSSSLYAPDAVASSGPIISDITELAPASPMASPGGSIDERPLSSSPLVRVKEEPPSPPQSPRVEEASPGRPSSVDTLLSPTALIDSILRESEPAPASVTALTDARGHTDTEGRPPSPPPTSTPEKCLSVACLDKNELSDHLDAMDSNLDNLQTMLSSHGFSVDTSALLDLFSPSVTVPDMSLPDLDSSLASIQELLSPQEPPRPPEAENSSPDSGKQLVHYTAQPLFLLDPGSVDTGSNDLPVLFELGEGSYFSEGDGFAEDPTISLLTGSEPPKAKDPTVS
# Procedure, shortened: as §1
# SPIC = target: T2, SPIC (Homo sapiens, UniProt Q8N5J4 1-248); settings: protein: recombinant; tags: N-terminal GST; dsDNA, one strand shown
# T2 sequence: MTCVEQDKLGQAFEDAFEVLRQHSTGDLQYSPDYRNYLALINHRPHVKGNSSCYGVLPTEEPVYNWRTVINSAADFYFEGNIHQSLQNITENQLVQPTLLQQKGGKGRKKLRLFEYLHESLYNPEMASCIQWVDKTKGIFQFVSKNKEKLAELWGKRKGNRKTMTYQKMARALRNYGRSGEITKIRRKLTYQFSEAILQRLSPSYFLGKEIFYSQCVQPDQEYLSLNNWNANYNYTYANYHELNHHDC
# Procedure, shortened: as §1
# ELF4 = ELF4 (Homo sapiens, UniProt Q99607 1-663); settings: protein: recombinant; tags: N-terminal GST; dsDNA, one strand shown
# ELF4, sequence (Q99607 whole entry): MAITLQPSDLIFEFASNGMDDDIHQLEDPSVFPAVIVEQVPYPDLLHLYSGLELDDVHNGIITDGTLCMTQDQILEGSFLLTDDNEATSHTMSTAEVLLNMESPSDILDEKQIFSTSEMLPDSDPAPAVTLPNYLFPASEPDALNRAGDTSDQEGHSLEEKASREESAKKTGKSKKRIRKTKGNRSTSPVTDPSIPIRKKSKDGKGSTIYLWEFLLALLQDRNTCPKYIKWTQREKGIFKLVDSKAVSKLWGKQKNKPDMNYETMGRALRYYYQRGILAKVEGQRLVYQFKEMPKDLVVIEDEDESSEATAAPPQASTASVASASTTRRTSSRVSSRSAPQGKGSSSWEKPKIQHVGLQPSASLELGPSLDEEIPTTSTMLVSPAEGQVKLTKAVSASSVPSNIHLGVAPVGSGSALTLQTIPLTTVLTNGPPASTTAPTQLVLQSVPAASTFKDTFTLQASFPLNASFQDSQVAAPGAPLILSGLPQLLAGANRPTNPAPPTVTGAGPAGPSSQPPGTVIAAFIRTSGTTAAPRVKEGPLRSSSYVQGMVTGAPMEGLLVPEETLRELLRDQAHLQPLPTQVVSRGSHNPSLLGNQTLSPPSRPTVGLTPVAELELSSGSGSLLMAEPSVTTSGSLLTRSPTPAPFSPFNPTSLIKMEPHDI
# Procedure, shortened: as §1
# ELK4 = target: T3, ELK4 (Homo sapiens, UniProt P28324-2 1-405); settings: protein: recombinant; tags: N-terminal GST; dsDNA, one strand shown
# T3 sequence: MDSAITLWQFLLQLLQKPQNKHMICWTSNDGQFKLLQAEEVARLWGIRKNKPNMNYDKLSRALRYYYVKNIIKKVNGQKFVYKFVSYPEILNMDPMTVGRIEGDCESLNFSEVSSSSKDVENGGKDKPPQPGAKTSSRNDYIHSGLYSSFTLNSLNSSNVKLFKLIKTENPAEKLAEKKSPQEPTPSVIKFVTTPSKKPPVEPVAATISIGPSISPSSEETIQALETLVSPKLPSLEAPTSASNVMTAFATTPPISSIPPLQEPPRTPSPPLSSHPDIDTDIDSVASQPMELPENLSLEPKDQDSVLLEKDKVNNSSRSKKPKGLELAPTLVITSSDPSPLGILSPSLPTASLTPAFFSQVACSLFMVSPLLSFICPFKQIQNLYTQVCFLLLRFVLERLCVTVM
# Procedure, shortened: as §1
# ETV2 = target: T4, ETV2 (Homo sapiens, UniProt O00321 1-342); settings: protein: recombinant; tags: N-terminal GST; dsDNA, one strand shown
# T4 sequence: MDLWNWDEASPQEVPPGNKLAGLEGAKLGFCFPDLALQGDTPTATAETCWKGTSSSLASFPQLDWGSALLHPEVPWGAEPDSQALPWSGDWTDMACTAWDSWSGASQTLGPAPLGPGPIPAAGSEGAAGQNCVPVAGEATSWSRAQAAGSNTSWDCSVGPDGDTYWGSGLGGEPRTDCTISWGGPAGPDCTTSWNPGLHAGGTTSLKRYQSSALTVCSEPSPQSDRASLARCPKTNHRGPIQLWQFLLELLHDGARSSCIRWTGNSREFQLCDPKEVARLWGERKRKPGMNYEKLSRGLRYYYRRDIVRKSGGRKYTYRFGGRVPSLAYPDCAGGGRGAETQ
# Procedure, shortened: as §1
# ELF3 = target: T5, ELF3 (Homo sapiens, UniProt P78545 1-371); settings: protein: recombinant; tags: N-terminal GST; dsDNA, one strand shown
# T5 sequence: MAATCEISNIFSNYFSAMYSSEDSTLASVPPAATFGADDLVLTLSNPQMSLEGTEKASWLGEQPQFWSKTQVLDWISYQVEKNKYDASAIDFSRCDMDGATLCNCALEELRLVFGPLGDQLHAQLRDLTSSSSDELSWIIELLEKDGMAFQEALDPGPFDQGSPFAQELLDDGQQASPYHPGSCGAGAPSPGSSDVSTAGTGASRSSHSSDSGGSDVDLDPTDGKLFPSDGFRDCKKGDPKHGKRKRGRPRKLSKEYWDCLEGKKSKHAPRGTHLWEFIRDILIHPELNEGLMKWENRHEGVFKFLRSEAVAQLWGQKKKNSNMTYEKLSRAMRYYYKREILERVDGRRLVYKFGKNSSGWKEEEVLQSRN
# Procedure, shortened: as §1
# CRX = CRX (Homo sapiens, UniProt O43186 1-299); settings: protein: recombinant; tags: N-terminal GST; dsDNA, one strand shown
# CRX, sequence (O43186 whole entry): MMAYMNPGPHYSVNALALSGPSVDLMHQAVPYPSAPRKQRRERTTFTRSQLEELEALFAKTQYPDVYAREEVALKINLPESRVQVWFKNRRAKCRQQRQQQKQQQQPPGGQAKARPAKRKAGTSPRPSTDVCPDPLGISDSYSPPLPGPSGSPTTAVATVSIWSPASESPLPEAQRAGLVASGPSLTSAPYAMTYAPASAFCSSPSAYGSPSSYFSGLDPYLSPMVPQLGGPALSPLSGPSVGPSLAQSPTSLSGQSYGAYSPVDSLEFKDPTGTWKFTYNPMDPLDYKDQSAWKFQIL
# Procedure, shortened: as §1
# ETV1 = ETV1 (Homo sapiens, UniProt P50549 1-477); settings: protein: recombinant; tags: N-terminal GST; dsDNA, one strand shown
# ETV1, sequence (P50549 whole entry): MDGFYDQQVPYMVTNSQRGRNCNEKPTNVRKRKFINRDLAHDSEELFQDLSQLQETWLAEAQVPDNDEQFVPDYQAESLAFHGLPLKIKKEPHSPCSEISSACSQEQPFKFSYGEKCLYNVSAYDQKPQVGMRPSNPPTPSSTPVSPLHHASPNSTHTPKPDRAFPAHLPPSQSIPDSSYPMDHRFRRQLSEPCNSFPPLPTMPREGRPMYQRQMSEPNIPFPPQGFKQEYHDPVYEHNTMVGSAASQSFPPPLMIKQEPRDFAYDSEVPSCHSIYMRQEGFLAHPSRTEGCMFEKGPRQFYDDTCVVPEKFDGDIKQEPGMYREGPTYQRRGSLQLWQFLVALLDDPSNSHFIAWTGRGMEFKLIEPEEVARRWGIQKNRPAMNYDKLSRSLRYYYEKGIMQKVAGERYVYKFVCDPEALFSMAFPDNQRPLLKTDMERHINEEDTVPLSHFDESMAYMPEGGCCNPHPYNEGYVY
# Procedure, shortened: as §1
# ERF = target: T6, ERF (Homo sapiens, UniProt P50548 1-548); settings: protein: recombinant; tags: N-terminal GST; dsDNA, one strand shown
# T6 sequence: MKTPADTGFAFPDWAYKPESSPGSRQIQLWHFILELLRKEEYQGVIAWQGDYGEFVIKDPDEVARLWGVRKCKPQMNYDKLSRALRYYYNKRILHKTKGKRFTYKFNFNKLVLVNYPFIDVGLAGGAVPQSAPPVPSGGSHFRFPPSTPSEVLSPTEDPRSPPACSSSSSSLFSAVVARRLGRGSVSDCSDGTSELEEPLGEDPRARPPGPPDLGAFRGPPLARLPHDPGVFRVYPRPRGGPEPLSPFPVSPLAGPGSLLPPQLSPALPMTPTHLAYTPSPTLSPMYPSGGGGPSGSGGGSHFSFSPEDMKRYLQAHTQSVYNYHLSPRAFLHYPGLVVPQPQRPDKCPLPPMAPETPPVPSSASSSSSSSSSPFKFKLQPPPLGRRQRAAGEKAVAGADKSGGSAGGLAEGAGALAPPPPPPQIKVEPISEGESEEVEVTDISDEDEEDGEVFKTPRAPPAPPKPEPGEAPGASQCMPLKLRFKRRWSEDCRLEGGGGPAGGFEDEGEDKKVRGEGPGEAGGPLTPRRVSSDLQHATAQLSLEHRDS
# Procedure, shortened: as §1
# ETV3L = target: T7, ETV3L (Homo sapiens, UniProt Q6ZN32 1-361); settings: protein: recombinant; tags: N-terminal GST; dsDNA, one strand shown
# T7 sequence: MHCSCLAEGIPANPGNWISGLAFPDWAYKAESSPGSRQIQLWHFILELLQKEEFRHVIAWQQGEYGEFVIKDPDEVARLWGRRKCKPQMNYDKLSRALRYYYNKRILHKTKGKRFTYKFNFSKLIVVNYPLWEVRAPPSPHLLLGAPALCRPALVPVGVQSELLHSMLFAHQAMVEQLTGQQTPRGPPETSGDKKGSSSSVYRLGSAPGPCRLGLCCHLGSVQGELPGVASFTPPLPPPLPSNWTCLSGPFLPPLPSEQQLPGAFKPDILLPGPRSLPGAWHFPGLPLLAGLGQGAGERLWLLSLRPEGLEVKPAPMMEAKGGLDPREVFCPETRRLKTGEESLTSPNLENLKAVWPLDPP
# Procedure, shortened: as §1
# ETS2 = target: T8, ETS2 (Homo sapiens, UniProt P15036 1-469); settings: protein: recombinant; tags: N-terminal GST; dsDNA, one strand shown
# T8 sequence: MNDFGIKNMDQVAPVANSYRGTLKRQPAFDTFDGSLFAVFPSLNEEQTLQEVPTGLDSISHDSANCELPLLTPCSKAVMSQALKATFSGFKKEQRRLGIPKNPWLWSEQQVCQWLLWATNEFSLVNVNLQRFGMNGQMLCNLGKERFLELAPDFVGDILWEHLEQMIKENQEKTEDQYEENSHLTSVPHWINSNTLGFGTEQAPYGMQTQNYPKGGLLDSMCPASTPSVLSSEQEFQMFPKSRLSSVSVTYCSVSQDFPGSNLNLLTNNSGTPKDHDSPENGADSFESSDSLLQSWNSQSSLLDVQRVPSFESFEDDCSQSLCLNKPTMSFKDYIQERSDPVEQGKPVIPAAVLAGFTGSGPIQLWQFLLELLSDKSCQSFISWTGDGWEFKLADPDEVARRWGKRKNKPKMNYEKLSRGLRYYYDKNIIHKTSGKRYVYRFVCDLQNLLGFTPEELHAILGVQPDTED
# Procedure, shortened: as §1
# SPDEF = target: T9, SPDEF (Homo sapiens, UniProt O95238 1-335); settings: protein: recombinant; tags: N-terminal GST; dsDNA, one strand shown
# T9 sequence: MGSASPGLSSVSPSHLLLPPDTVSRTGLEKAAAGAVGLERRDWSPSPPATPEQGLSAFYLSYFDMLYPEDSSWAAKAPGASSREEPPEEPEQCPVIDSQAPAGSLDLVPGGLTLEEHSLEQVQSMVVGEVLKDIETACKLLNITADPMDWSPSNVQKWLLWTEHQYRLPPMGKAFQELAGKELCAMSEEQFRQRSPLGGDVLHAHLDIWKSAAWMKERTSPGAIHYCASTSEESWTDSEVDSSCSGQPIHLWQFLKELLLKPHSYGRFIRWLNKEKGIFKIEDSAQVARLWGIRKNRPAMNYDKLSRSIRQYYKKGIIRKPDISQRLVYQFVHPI
# Procedure, shortened: as §1
# ETV7 = target: T10, ETV7 (Homo sapiens, UniProt Q9Y603 1-341); settings: protein: recombinant; tags: N-terminal GST; dsDNA, one strand shown
# T10 sequence: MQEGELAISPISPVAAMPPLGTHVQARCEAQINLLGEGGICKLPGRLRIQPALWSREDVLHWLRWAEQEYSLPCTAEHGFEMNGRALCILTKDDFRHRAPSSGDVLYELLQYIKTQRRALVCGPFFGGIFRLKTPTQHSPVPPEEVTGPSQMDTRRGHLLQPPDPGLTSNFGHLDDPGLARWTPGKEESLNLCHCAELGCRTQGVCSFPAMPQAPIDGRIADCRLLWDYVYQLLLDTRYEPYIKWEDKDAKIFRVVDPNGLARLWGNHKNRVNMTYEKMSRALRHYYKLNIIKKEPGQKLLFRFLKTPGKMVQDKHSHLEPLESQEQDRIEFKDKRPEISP
# Procedure, shortened: as §1
# ELF5 = target: T11, ELF5 (Homo sapiens, UniProt Q9UKW6-2 1-255); settings: protein: recombinant; tags: N-terminal GST; dsDNA, one strand shown
# T11 sequence: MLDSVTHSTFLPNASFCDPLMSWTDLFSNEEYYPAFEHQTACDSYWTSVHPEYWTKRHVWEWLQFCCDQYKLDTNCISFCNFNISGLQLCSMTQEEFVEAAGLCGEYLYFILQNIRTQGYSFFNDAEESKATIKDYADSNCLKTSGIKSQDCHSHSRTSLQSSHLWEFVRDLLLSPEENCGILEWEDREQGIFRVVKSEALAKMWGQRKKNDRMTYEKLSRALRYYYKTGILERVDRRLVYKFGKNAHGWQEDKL
# Procedure, shortened: as §1
# ETV3 = target: T12, ETV3 (Homo sapiens, UniProt P41162-2 1-143); settings: protein: recombinant; tags: N-terminal GST; dsDNA, one strand shown
# T12 sequence: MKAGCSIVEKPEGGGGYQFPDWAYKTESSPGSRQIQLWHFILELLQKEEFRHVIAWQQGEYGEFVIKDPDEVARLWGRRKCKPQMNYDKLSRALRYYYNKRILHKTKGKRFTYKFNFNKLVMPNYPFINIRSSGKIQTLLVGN
# Procedure, shortened: as §1
# ETV6 = ETV6 (Homo sapiens, UniProt P41212 1-452); settings: protein: recombinant; tags: N-terminal GST; dsDNA, one strand shown
# ETV6, sequence (P41212 whole entry): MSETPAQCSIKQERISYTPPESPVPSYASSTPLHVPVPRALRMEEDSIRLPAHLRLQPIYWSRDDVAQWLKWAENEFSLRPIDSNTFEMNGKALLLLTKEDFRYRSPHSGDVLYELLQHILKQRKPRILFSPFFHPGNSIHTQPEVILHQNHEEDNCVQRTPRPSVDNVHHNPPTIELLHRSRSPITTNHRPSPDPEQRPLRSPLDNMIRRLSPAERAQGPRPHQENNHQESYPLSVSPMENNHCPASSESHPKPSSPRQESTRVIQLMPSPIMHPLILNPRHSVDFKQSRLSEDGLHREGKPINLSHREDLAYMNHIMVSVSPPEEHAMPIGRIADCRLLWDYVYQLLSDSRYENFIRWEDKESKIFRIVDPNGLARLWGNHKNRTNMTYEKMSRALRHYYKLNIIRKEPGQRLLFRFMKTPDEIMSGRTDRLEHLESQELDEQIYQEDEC
# Procedure, shortened: as §1
sequence,measurement,setting,value
TACTGC,binding signal,FEV,"1.24 fold enrichment (6-mer frequency, TF over GST control)"
same,binding signal,ETV5,"1.32 fold enrichment (6-mer frequency, TF over GST control)"
same,binding signal,HSF1,"1.1 fold enrichment (6-mer frequency, TF over GST control)"
same,binding signal,SPIC,"1.29 fold enrichment (6-mer frequency, TF over GST control)"
same,binding signal,ELF4,"1.22 fold enrichment (6-mer frequency, TF over GST control)"
same,binding signal,ELK4,"1.17 fold enrichment (6-mer frequency, TF over GST control)"
same,binding signal,ETV2,"1.09 fold enrichment (6-mer frequency, TF over GST control)"
same,binding signal,ELF3,"1.34 fold enrichment (6-mer frequency, TF over GST control)"
same,binding signal,CRX,"1.17 fold enrichment (6-mer frequency, TF over GST control)"
same,binding signal,ETV1,"1.08 fold enrichment (6-mer frequency, TF over GST control)"
same,binding signal,ERF,"1.14 fold enrichment (6-mer frequency, TF over GST control)"
same,binding signal,ETV3L,"1.17 fold enrichment (6-mer frequency, TF over GST control)"
same,binding signal,ETS2,"1.2 fold enrichment (6-mer frequency, TF over GST control)"
same,binding signal,SPDEF,"1.26 fold enrichment (6-mer frequency, TF over GST control)"
same,binding signal,ETV7,"1.2 fold enrichment (6-mer frequency, TF over GST control)"
same,binding signal,ELF5,"1.17 fold enrichment (6-mer frequency, TF over GST control)"
same,binding signal,ETV3,"1.31 fold enrichment (6-mer frequency, TF over GST control)"
same,binding signal,ETV6,"1.26 fold enrichment (6-mer frequency, TF over GST control)"
